PubChem BioAssay (NCATS)
Records with an inconclusive call do not appear. Active and inactive are the calls of the source. Calls follow the shape of the dose curve; as a rule, active = well fitted curve in the direction sought with a large enough effect; inconclusive = small, poorly fitted or top-dose-only effect, or another doubt; inactive = no such curve, though single readings can be large; an effect the other way counts as inactive or inconclusive.

Target: N-terminal Xaa-Pro-Lys N-methyltransferase 1 (Homo sapiens) (UniProt Q9BV86)
Experiment: Confirmatory qHTS for Inhibitors of N-terminal methyltransferase 1 (NTMT1): MTaseGlo Assay (AID 1645874); also: nearly all actives have a fitted effect of over 65% in size
Details: NTMT1 enzyme, MTase-Glo SAH luminescence; series mostly up to 100 µM
Summary of the method: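 Inhibition was derived from luminescence after SAH-to-ATP conversion, scaled between no-enzyme and DMSO wells, then fitted by 4-parameter Hill. Conditions: 125 nM NTMT1, 100 uM SAM, 1 uM SPKRIA, 30 min RT.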
Potency is read from the fitted curve at half-maximal effect.

N-terminal Xaa-Pro-Lys N-methyltransferase 1 (Homo sapiens), sequence (Q9BV86 whole entry, looked up): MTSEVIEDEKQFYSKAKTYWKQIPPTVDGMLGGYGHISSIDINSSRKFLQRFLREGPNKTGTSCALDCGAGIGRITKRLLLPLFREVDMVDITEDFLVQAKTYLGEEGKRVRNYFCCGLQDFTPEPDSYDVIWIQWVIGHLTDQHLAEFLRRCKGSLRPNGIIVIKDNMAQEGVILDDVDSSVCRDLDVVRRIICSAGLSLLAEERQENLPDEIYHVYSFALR

Row | Compound | Potency
1 | CCOc1ccc(Cc2nc(-c3c(C)nc4ccccn34)cs2)cc1 | inactive
2 | CCCC1(CCC)CCC2(CCN(CCCN(CC)CC)C2)CC1 | 50.1 µM (active)
3 | C/C=C/C=C/C=C/C(=O)O[C@@H]1C=C2COC(=O)[C@]2(O)[C@@]2(C)CCCC(C)(C)[C@H]12 | inactive
4 | O=C([C@@H]1CCCN(c2ccc3[nH]c(C4(n5cc(Cl)cn5)CC4)nc3n2)C1)N1CCCC1 | inactive

System: not listed separately
Experiment: Primary qHTS for inhibitors of nuclear receptor binding SET domain protein 2 (NSD2) in an isogenic RCH-ACV NSD2 p.E1099K mutant (9B) (AID 1645876); also: nearly all actives have a fitted effect of over 70% in size
Details: RCH-ACV (leukaemia line) NSD2 E1099K (9B) viability, CellTiter-Glo, 72 h; series mostly up to 44.9 µM

Row | Compound | Potency
5 | COC(=O)N1CCC(n2ncc3c(N4CCOCC4)nc(-c4ccc(NC(=O)NC5CC5)cc4)nc32)CC1 | 0.0817 µM (active)
6 | CC1=C(C(=O)OC2CCCCC2)C(c2ccc([N+](=O)[O-])cc2)C2=C(CC(C)(C)CC2=O)N1 (centres undefined) | inactive
7 | CC(C)c1ccc(NC(=O)Cn2cnc3c2c(=O)n(C)c(=O)n3C)cc1 | inactive
8 | O=C(Nc1cc(C(F)(F)F)cc(C(F)(F)F)c1)c1cnc(Cl)nc1C(F)(F)F | 25.8 µM (active)
9 | CCOc1ccc(Cc2nc(-c3c(C)nc4ccccn34)cs2)cc1 | 0.183 µM (active)
10 | CCCC1(CCC)CCC2(CCN(CCCN(CC)CC)C2)CC1 | 2.63 µM (active)
11 | CNc1ccc([N+](=O)[O-])c(Nc2ccc3[nH]ncc3c2)n1 | 7.28 µM (active)
12 | O=C(Nc1ccc(Cl)cc1)C1CCCN(C(=O)c2cccc(-c3ccco3)c2)C1 (centres undefined) | 14.5 µM (active)
13 | C/C=C/C=C/C=C/C(=O)O[C@@H]1C=C2COC(=O)[C@]2(O)[C@@]2(C)CCCC(C)(C)[C@H]12 | 2.82 µM (active)
14 | Cc1c(OCc2cccc(-c3ccc(C(=O)O)cc3)c2)cc2c(c1C)C(=O)C(C1CCCC1)C2 (centres undefined) | inactive
